M1 ag parental: counter-screen for M1 agonists: effect in parental CHO-K1 cells; Fluo-8 calcium fluorescence; scaled to maximal ATP response, vehicle zero; activation, % at 3 µM; actives 0.48% (n = 360,000); in the data active means activation above about 15%;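 further: untransfected CHO-K1 host cells lacking M1 receptor as counterscreen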
M1 PAM: human M1 muscarinic receptor positive allosteric modulators, primary screen, CHO-K1 cells, Fluo-8 calcium fluorescence, 1536-well; activation, % at 3 µM; actives 0.088% (n = 360,000); Muscarinic acetylcholine receptor M1 (Homo sapiens), P11229; CHO-K1 hM1, ACh EC20; 0% = ACh EC20, 100% = maximal ACh; in the data active means activation above about 19%, passing the limit was not always enough
Target sequence (P11229 whole entry, looked up): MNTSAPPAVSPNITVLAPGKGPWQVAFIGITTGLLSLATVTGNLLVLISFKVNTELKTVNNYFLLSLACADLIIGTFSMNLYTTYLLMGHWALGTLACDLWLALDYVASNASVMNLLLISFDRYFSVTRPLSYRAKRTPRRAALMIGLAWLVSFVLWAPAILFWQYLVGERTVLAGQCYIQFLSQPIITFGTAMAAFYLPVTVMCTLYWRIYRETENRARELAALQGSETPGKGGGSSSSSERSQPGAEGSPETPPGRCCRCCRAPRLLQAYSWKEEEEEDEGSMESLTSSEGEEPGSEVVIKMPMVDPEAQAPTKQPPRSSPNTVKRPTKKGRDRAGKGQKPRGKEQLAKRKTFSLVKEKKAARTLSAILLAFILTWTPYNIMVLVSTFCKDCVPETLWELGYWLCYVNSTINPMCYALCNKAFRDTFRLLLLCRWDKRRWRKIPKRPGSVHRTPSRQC
M1 antag: human M1 muscarinic receptor antagonists, primary screen, CHO-K1 cells, Fluo-8 calcium fluorescence, 1536-well. CHO-K1 hM1, ACh EC80 antagonist. inhibition, % at 3 µM. actives 1.3% (n = 360,000);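 active means percent inhibition above its own plate's cutoff, namely the mean of that plate's compound wells plus 3 SD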;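 further: peak over basal fluorescence ratio during 140 s after agonist addition; 0% = ACh EC80 plus DMSO and 100% = DMSO alone without agonist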
CHRM1 agonist: human M1 muscarinic receptor agonists, primary screen, Fluo-8 calcium fluorescence, CHO-K1 cells, HTS. CHO-K1 hM1, agonist mode; 0% DMSO, 100% acetylcholine EC100. activation, % at 3 µM. actives 0.33% (n = 360,000). AID 588814, 2011;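 active means activation above the run's mean compound activation plus 3 SD, cut at about 16% in these data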;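 further: peak over basal fluorescence ratio within a 140 s kinetic read after compound addition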
M1 PAM parental: nonselective calcium activators in parental CHO-K1 cells, primary screen, counter-screen for M1 PAM project, cell-based, Fluo-8 calcium fluorescence, full deck, 1536-well; actives 0.02% (n = 360,000); ATP EC20; 0% at ATP EC20, 100% at ATP max; activation, % at 3 µM;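 active means activation above the run cutoff, the mean activation of all test compounds plus 3 SD, cut at about 40% in these data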;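 further: peak over basal fluorescence ratio in a 140 s read after ATP addition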
CHO-K1 Ca antag: nonselective inhibitor or artifact in parental CHO-K1 cells | ATP-induced calcium, Fluo-8 fluorescence | inhibition, % at 3 µM | actives 0.6% (n = 360,000) | AID 602250;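 active means inhibition above a per-plate cutoff, the plate's mean sample inhibition plus 3 SD, cut at about 24% in these data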;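 further: 0% = DMSO plus EC80 ATP and 100% = DMSO alone without ATP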
Starred values were filed as active, the others as inactive; nt = not tested or not shown. Rows were chosen to be rich in hits. Some 2.4% of all compounds tested hit in one or more screens of this group.

SMILES	M1 ag parental	M1 PAM	M1 antag	CHRM1 agonist	M1 PAM parental	CHO-K1 Ca antag
CC12CCC(=O)C=C1C(F)CC1C2C(O)CC2(C)C1CCC2(O)C(=O)CO (stereo unspecified)	0	15	-5	3	-7	-3
CC(C)N(C(=O)COC(=O)c1cccnc1Cl)c1ccccc1	2	32*	-38	1	5	-11
O=C1CCC(C(=O)N2CCN(c3cnccn3)CC2)CN1CCc1ccccc1 (stereo unspecified)	0	0	-2	-4	-10	6
O=C(OCC(=O)N(Cc1ccccc1)Cc1ccccc1)c1ccccc1NCCO	6	-8	21*	0	-4	10
Cc1cc(C)c(OCCNCc2ccccc2)c(C)c1	20*	7	-10	-1	23	-8
CN(Cc1ccccc1)C(=O)c1cccc(NC(=O)Cc2ccc([N+](=O)[O-])cc2)c1	10	-23	16	-8	-5	-5
O=C1NC[C@@H](CCCCN2C[C@H](Cc3ccc(O)cc3)N(CCc3ccc(O)cc3)C(=O)C2=O)N(CC2CCCCC2)C1=O	3	nt	nt	nt	-11	-13
O=C(COC(=O)c1ccc(Br)c(S(=O)(=O)N2CCOCC2)c1)NC1CC1	0	10	-13	0	-1	-6
CC(C)c1ccccc1OCCCCCN1CCOCC1	1	-25	62*	-8	3	0
CC1CCN(CCOCCSc2ccc(Cl)cc2)CC1	0	-26	28	-12	-8	27*
COc1ccc(OC)c(/C=N/N=C2\SCC(=O)N2Cc2ccco2)c1	2	-3	4	-5	19	-14
CC(C)(C)c1ccc(CC(=O)N2CCC2(C)C(=O)NCCC#N)cc1 (stereo unspecified)	2	3	-10	-1	19	-7
Cn1c(CN2CCN(c3cccc(Cl)c3)CC2)nc2ccccc21	0	-15	26*	-7	-3	1
Cc1cc(/C=C(\C#N)C(=O)Nc2ccc(F)cc2)c(C)n1-c1ccc(N2CCOCC2)c([N+](=O)[O-])c1	1	10	-8	-2	16	-8
O=C(NCC1CCN(Cc2ccc(F)cc2)CC1)C1CCCN(c2ncnc3c2nc2n3CCCCC2)C1 (stereo unspecified)	0	-22	70*	-6	8	-9
O=C(O)c1ccc(N/N=C/c2cn(Cc3ccccc3F)c3ccccc23)cc1	23*	-2	5	5	1	9
O=C(NNC1=NC2(CCCC2)Cc2ccccc21)c1ccncc1	1	-2	11	-4	21	0
CCCCn1c(N)c(N(CC(C)C)C(=O)Cc2ccc(S(=O)(=O)N3CCOCC3)s2)c(=O)[nH]c1=O	5	-4	11	17*	12	-10
CC(C)n1c(CCC(=O)O)ccc1-c1ccccc1	0	-4	22*	-3	-9	-9
Cc1c(OC(C)C(=O)NCc2cccnc2)ccc2c3c(c(=O)oc12)CCCC3 (stereo unspecified)	4	1	-6	-1	-5	58*
COc1cccc(/C=C/C2=CC(C)(C)NC(=S)N2)c1	-1	2	-1	-7	3	10
COc1ccccc1C(CNC(=O)C1COc2ccccc2O1)N1CCCC1 (stereo unspecified)	2	-24	77*	-6	7	-24
O=C(C=Cc1ccccc1)c1cccs1	1	8	-15	-5	-6	2
O=C(CN1CCCCC1)Nc1ccccc1-c1ccccc1	-1	-34	101*	-12	0	-20
CCN(CC)CCC#CC(O)(c1ccccc1)C1CCCCC1 (stereo unspecified)	3	-37	99*	-14	13	-20
SMILES	M1 ag parental	M1 PAM	M1 antag	CHRM1 agonist	M1 PAM parental	CHO-K1 Ca antag
Cn1c(=O)c2cc(NC(=O)OCCF)ccc2n1Cc1cccc(C(F)(F)F)c1	4	7	-13	5	24	-11
O=C(c1ccccc1)N1CCN=C1c1ccccc1	0	2	6	-4	23	-10
Cn1cccc1C(=O)NCC(c1ccc(F)cc1)N1CCOCC1 (stereo unspecified)	0	26*	-25	1	-6	-14
Cc1ccc(NC(=O)CNc2ccccc2N2CCCC2=O)cc1S(=O)(=O)N1CCOCC1	0	1	15	-2	-4	2
O=C(Nc1cccc(Cl)c1)Nc1cccc(Cl)c1	13	-7	15	5	6	21
CCOc1ccc(-c2cc(C(=O)Nc3ccc4c(c3)OCCO4)c3ccccc3n2)cc1	3	2	11	-2	5	30*
CCN(c1ccc(NC(=O)COC(=O)c2ccc(S(=O)(=O)N3CCCC3)cc2)cc1)C(C)C	1	-25	68*	-6	4	-6
COc1cc2cc(CCCO)oc(=O)c2cc1OC	1	4	-2	-3	9	-5
CCCCCCCCN1C(=O)[C@H](CC(=O)N2CCCC2)C[C@@]2(C(=O)OC)CCCCC=C12	0	nt	nt	nt	21	-15
CN1CCN(C2Cc3cc(Cl)ccc3Sc3cc(F)ccc32)CC1 (stereo unspecified)	9	-26	99*	-5	18	-6
O=c1[nH]c(Cc2cccs2)nc2scc(-c3ccc(Cl)cc3)c12	1	-1	7	-4	18	-2
CCCn1nnc(NC(=O)c2ccc([N+](=O)[O-])cc2Cl)n1	15*	11	-3	-11	23	-1
CCCCCCCCCn1c2c(c(=N)c3c1CCC3)CCC2	5	-9	31*	-1	11	18
COc1ccc(NC(=O)c2ccc(N3C(=O)C4CC=C(C)CC4C3=O)cc2)c(OC)c1 (stereo unspecified)	2	-3	11	-4	-9	9
CCCCC(=O)Nc1cc(C)c(NC(=O)c2ccco2)cn1	0	17	-19	-1	-19	0
Cc1ccc(CN2CCC(c3cc(-c4ccc(Cl)cc4)n[nH]3)CC2)cc1	16*	-4	6	-3	-6	4
O=C(CN1CCCCC1)NN(Cc1ccccc1)c1ccccc1	1	-34	61*	-13	10	0
CC(=O)c1cccc(NC(=O)C2CCCN(S(C)(=O)=O)C2)c1 (stereo unspecified)	0	6	-8	9	9	2
CCN(CC)c1nc(C=Cc2ccc(N(C)C)cc2)c2nccnc2n1	45*	-15	46*	33*	-3	44*
